For six targets, log2 fold change results are on record in the supplement of paper PMC10849652.

Of roughly 7,900 targets only a part is listed; those with a hit were picked by preference. About 0.6% of all pairs of compound and target were hits. Values without a mark were called inactive.

Common to all, as to assay: log2 fold change, soluble protein after heating vs DMSO (PISA); higher = thermal stabilisation; K562 cells, 10 uM, 30 min; active = over 0.2 and 3.5 SD of the protein, either way, in both replicates (recomputed)
Compound in assay [1]: CC[C@@H]1C(=O)N(C)c2cnc(Nc3ccc(C(=O)NC4CCN(C)CC4)cc3OC)nc2N1C1CCCC1
The essentials: (§1)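 Quantification of soluble protein used TMTpro 16plex LC-MS/MS, with channel sums equalised. Samples were the supernatant after 21,000xg for 90 min of pooled aliquots from K562 cells (2×10^6 cells/mL) treated with 10 μM compound for 30 min, heated for 3 min over 48°C-58°C, and extracted in PBS with 0.5% NP-40 at 4°C. Values, from duplicates, describe thermal stability against control samples on a log2 fold-change scale.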

Compound in assay [2]: CC[C@@H]1C(=O)N(C)c2cnc(Nc3ccc(C(=O)N[C@H]4CC[C@H](N5CCN(CC6CC6)CC5)CC4)cc3OC)nc2N1C(C)C [volasertib]
The essentials: as §1

Compound in assay [3]: CC[C@H](C)N1C=C(C2=C(C=C(C=C21)C3=CN=C(C=C3)N4CCNCC4)C(=O)NCC5=C(C=C(NC5=O)C)C)C
The essentials: as §1

Compound in assay [4]: CC[C@H](C)[C@@H](C(=O)N[C@@H]([C@@H](C)O)C(=O)N[C@@H](CC(C)C)C(=O)[C@]1(CO1)C)NC(=O)[C@H]([C@@H](C)CC)N(C)C(=O)C [epoxomicin]
The essentials: as §1

Compound in assay [5]: CCn1c(C(=O)N(C2CC2)C2CC2)cc2c3c(ncn3C)c(Nc3cc(C)n(C)n3)nc21
The essentials:
as §1

Compound in assay [6]: CCn1cc(-c2ccnc3[nH]c(-c4cccc(CN(C)C)c4)cc23)c(-c2ccc(NC(=O)N(C)C)cc2)n1
The essentials:
as §1

Compound in assay [7]: CN(C)CC(=O)Nc1ccc2[nH]c(=O)c3ccccc3c2c1
The essentials:
as §1

Compound in assay [8]: CN(CCOC1=CC=C(C=C1)C[C@H]2C(=O)NC(=O)S2)C3=CC=CC=N3 (racemic) [rosiglitazone]
The essentials:
as §1

Compound in assay [9]: CN1C2=C(C3=C1C(=O)N(N=C3)CC4=CC(=CC=C4)N)SC(=C2)S(=O)C
The essentials:
as §1

Compound in assay [10]: CN1CCC(CNc2ccc3ncc(-c4cccc(OC(F)(F)F)c4)n3n2)CC1
The essentials: as §1

Compound in assay [11]: CN1CCN(CCOc2cc(OC3CCOCC3)c3c(Nc4c(Cl)ccc5c4OCO5)ncnc3c2)CC1 [saracatinib]
The essentials:
as §1

Compound in assay [12]: CN1CCN(c2nc(C3=C(c4c[nH]c5ccccc45)C(=O)NC3=O)c3ccccc3n2)CC1 [sotrastaurin]
The essentials:
as §1

Compound in assay [13]: CN1CC[C@H](c2c(O)cc(O)c3c(=O)cc(-c4ccccc4Cl)oc23)[C@H](O)C1 [alvocidib]
The essentials: as §1

Compound in assay [14]: CN1CCc2c(c3ccccc3n2Cc2ccc(C(=O)NO)cc2)C1 [Tubastatin A]
The essentials:
as §1

Compound in assay [15]: CNC(=O)C1=CC=CC=C1NC2=NC(=NC=C2Cl)NC3=C(C=C(C=C3)N4CCOCC4)OC
The essentials: as §1

Compound in assay [16]: CNC(=O)c1ccc(Nc2ncc(C(F)(F)F)c(NCc3nccnc3N(C)S(C)(=O)=O)n2)cc1 [defactinib]
The essentials: as §1

Compound in assay [17]: CNCc1ccc(-c2[nH]c3cc(F)cc4c3c2CCNC4=O)cc1 [rucaparib]
The essentials: as §1

Compound in assay [18]: CNc1nc(-c2ccc3c(N)n[nH]c3c2)cc(N2C[C@@H](C(=O)NC3CCCCC3)CC[C@H]2C)n1
The essentials:
as §1

Compound in assay [19]: COC(=O)N[C@@H](C)CNc1nccc(-c2cn(C(C)C)nc2-c2cc(Cl)cc(NS(C)(=O)=O)c2F)n1 [encorafenib]
The essentials:
as §1

Compound in assay [20]: COC(=O)[C@H](CCSC)NC(=O)C1=C(C=C(C=C1)NC[C@H](CS)N)C2=CC=CC=C2
The essentials:
as §1

Chain of UniProt Q9P2B2 (Q9P2B2 whole entry, looked up): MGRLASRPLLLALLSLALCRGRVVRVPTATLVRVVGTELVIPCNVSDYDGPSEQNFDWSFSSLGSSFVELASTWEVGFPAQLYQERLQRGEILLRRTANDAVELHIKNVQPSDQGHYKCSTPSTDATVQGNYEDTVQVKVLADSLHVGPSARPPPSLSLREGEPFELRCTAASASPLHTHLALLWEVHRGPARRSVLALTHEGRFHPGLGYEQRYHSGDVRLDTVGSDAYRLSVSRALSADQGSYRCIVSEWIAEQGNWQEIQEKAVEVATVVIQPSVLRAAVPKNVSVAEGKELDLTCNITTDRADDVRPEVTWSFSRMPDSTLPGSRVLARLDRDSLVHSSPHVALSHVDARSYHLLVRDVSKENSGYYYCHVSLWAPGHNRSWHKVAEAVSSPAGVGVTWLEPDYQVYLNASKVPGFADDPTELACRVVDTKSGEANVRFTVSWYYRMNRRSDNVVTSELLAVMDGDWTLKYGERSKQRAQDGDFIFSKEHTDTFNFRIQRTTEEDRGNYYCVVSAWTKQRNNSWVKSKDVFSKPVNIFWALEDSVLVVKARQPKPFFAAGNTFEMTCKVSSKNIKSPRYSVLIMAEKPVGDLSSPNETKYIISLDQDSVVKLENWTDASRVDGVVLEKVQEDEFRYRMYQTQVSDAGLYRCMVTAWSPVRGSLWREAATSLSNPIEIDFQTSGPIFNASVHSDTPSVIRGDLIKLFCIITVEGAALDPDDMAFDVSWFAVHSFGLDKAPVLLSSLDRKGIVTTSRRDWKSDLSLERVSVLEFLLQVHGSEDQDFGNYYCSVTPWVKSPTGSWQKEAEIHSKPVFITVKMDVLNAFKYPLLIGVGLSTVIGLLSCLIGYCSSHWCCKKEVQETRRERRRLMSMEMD
Chain of UniProt O75400 (O75400 whole entry, looked up): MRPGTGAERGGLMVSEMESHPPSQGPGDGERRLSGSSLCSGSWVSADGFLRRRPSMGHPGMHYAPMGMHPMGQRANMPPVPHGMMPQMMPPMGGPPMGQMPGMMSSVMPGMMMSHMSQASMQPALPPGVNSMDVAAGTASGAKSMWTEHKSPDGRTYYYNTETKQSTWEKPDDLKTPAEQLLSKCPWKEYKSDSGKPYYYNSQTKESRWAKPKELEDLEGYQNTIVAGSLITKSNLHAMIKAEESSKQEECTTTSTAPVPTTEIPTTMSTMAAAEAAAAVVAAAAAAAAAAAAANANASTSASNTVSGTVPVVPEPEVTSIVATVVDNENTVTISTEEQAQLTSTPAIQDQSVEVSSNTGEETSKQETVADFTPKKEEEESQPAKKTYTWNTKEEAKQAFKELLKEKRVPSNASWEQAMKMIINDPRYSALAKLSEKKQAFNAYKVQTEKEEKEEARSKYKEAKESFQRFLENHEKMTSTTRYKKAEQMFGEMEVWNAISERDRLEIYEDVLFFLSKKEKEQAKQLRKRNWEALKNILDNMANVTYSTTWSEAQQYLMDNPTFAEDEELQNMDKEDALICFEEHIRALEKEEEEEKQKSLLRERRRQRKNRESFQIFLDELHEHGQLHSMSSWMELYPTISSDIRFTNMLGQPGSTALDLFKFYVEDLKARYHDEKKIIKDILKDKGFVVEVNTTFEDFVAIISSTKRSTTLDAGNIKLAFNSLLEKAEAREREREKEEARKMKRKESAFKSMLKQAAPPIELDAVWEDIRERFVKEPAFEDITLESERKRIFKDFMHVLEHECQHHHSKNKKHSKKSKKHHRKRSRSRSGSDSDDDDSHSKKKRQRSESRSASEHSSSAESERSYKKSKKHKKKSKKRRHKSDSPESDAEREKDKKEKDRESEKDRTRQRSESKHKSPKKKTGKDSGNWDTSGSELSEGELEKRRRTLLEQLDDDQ
Chain of UniProt Q00577 (Q00577 whole entry, looked up): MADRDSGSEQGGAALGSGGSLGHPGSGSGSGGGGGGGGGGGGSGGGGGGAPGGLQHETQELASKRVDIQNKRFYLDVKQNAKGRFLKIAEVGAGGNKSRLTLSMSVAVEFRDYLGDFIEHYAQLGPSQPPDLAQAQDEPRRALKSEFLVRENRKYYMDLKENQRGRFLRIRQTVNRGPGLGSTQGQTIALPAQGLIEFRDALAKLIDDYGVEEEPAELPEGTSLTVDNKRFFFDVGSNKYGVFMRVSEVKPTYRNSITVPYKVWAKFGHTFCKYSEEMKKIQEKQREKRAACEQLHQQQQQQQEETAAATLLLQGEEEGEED
Chain of UniProt Q9BRX2 (Q9BRX2 whole entry, looked up): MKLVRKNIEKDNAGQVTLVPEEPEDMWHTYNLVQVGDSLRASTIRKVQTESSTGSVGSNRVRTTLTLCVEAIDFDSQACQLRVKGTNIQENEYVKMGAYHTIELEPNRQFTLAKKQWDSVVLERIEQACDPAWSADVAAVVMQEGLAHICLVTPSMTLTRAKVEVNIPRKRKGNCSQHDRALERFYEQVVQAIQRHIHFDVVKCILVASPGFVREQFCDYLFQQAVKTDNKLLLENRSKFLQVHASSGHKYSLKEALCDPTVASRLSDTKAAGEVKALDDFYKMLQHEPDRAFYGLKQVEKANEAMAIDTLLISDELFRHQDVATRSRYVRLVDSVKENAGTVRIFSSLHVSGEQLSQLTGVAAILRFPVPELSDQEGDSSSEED
Chain of UniProt Q8WUK0 (Q8WUK0 whole entry, looked up): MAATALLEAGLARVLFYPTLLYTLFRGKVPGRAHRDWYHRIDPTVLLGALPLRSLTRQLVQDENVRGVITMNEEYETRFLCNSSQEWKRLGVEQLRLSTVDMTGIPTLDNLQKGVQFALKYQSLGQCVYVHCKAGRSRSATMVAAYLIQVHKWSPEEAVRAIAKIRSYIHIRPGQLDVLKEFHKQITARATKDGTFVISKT

In the case of PTPMT1 (UniProt Q8WUK0), the log2 fold change is -0.298 in [1]; -0.127 in assay [2]; 0.002 in assay [3]; 0.088 in assay [4]; 0.044 in [5]; -0.051 in assay [6]. Further, the log2 fold change in assay [7] was 0.012; in assay [8] it was -0.012; in [9], -0.006; in assay [10] it was -1.21 (active); in assay [11], -0.037; in assay [12], -0.059. Further, the log2 fold change in assay [13] is -0.008; in assay [14], -0.063; in assay [15], 0.027; in assay [16], -0.07; in [17], -0.118; in assay [18], -0.019. Further, the log2 fold change in [19] was 0.044; in [20], 0.045.

As for POLR2B (UniProt P30876), the log2 fold change in assay [1] was 0.064; in assay [2], -0.128; in assay [3], -0.018; in assay [4] it was -0.008; in assay [5], -0.046; in assay [6], 0.023. Besides, the log2 fold change in assay [7] was -0.015; in [8], 0.037; in assay [9] it was 0.03; in [10], 0.031; in assay [11], -0.071; in [12] it was -0.032. For the same target, the log2 fold change in [13] was 0.254 (active); in [14], -0.01; in [15] it was -0.016; in [16], 0.173; in [17], 0.174; in assay [18], -0.012. Further, the log2 fold change is 0.056 in assay [19] and -0.044 in assay [20].

As to PRPF40A (UniProt O75400), the log2 fold change in [1] was -0.036; in [2], -0.216; in assay [3], 0.089; in [4], 0.022; in assay [5], -0.096; in assay [6], 0.065. The log2 fold change in assay [7] is 0.036; in assay [8], 0.041; in [9] it was 0.074; in assay [10] it was -0.04; in [11] it was -0.026; in assay [12], -0.099. The log2 fold change in [13] is -0.171; in assay [14], 0.103; in assay [15] it was -0.197; in assay [16] it was -0.219; in assay [17], 0.029; in [18], -0.03. Also, the log2 fold change is 0.026 in assay [19] and -0.024 in assay [20].

As for PTGFRN (UniProt Q9P2B2), the log2 fold change is 0.032 in assay [1]; 0.008 in assay [2]; 0 in assay [3]; 0.014 in assay [4]; 0.022 in assay [5]; -0.049 in assay [6]. Moreover, the log2 fold change in assay [7] is -0.01; in assay [8], 0.025; in assay [9], -0.104; in assay [10], 0.181; in [11], 0.029; in assay [12], 0.082. The log2 fold change in assay [13] is -0.029; in assay [14] it was 0; in assay [15], -0.092; in assay [16], -0.049; in assay [17], -0.024; in [18], 0.056. Further, the log2 fold change in [19] is -0.004; in [20], 0.053.

PURA (UniProt Q00577): the log2 fold change in [1] is 0.355; in assay [2] it was 0.418; in assay [3] it was -0.087; in [4], -0.197; in [5], 0.036; in [6], 0.26. For the same target, the log2 fold change in [7] is -0.095; in assay [8] it was -0.18; in assay [9], 0.327; in [10] it was 0.441; in assay [11], 0.061; in [12], 0.063. The log2 fold change in assay [13] is 0.321; in assay [14] it was 0.001; in [15] it was 0.059; in assay [16], 0.347; in [17], 0.309; in [18], 0.076. In addition, the log2 fold change is 0.086 in [19] and 0.04 in [20].

With PELO (UniProt Q9BRX2), the log2 fold change in [1] is -0.017; in assay [2], -0.387; in assay [3] it was 0.09; in [4], -0.058; in assay [5], -0.068; in assay [6] it was 0.007. The log2 fold change in assay [7] is -0.017; in [8] it was 0.085; in assay [9], 0.138; in assay [10], -0.312; in [11] it was -0.079; in assay [12], -0.218. Besides, the log2 fold change in assay [13] was -0.066; in assay [14], 0.121; in assay [15], -0.122; in [16], -0.058; in assay [17], 0.299; in [18], 0.148. Moreover, the log2 fold change in [19] is 0.137; in [20], 0.061.
